Screening results deposited in PubChem by National Center for Advancing Translational Sciences (NCATS).
A selection: hits, their analogues and other compounds. The true share with any hit is near 22%.
CHX counter = counter-screen hit for Shiga toxin inhibitors, cycloheximide. cell reporter, cycloheximide protein synthesis inhibition counterscreen. 12% of 300,000 active. max response, %. AID 2314; in the data active = max response mostly above about 13%, no sharp cut-off; inactive = mostly below about 14%; note: read at 38.3 µM for the half of the compounds with a filed dose
Pf growth 48h = P. falciparum growth inhibition at 48 hours (one generation); P. falciparum luciferase growth in erythrocytes, 48 h; Potency, µM (top dose mostly 28.7 µM), usual class: inhibitors; 5.9% of 310,000 active; AID 504832
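Luminescence readout; reporter = integrated firefly luciferase in P. falciparum. RBC culture at 2% hematocrit, 0.1% parasitemia final, 37 C/5% CO2; decreased signal taken as growth inhibition.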
LmPK inhibitor = LmPK (Leishmania mexicana) enzyme inhibition; purified LmPK, Kinase-Glo ATP luminescence, 1 h; Potency, µM (doses to about 57.5 µM), most hits filed as inhibitors; 0.37% of 290,000 active; AID 1721
Target sequence (Q27686 whole entry, looked up): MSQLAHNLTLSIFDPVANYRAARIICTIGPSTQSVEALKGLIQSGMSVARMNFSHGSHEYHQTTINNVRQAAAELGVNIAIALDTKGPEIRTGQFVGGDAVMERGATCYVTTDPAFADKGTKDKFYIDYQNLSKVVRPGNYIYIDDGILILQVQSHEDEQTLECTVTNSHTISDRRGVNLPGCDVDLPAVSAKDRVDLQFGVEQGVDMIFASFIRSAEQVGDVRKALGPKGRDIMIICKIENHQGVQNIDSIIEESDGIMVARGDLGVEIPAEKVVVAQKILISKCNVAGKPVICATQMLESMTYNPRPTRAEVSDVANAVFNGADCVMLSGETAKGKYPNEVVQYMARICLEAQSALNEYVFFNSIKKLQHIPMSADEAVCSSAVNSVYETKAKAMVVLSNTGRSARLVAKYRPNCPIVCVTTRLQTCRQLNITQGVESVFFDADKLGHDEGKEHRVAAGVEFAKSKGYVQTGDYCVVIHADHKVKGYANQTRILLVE
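Pyruvate kinase activity monitored as ATP production (luciferase luminescence). Conditions: 0.1 nM enzyme, 0.5 mM PEP, 0.1 mM ADP, 1 h, RT; normalized against uninhibited and no-enzyme wells.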
Shiga toxin inh = Shiga toxin inhibition; Vero cells, Shiga toxin protein synthesis inhibition reporter; inhibition, % at 38.7 µM; 9.2% of 290,000 active; in the data active = inhibition mostly above about 28%, no sharp cut-off; inactive = mostly below about 43%
Pf growth 96h = P. falciparum growth inhibition at 96 hours | Potency, µM (titrated, usually from 28.7 µM), usual class: inhibitors | 6.9% of 320,000 active | P. falciparum luciferase reporter growth, 96 h
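Luminescence readout: decreased luciferase signal marks inhibited growth of reporter-expressing P. falciparum in infected red cells (2% hematocrit, 0.05% parasitemia final), exposed to compound two generations (96 h, 37 C, 5% CO2).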
Large screens that a line does not name were inactive. Unless noted, calls come from the whole dose curve; as a rule, active = well fitted inhibition curve with a large enough effect; inconclusive = small, poorly fitted or top-dose-only effect, or another doubt; inactive = no such curve, though single readings can be large or run the other way.

CCc1noc(C)c1C(=O)OCC(=O)Nc1cccc(C)c1	Pf growth 48h inconclusive (no result: CHX counter, LmPK inhibitor, Shiga toxin inh)
COc1ccc(/C=C/C(=O)c2nc3ccccc3n2CC(=O)c2ccc(OC)cc2)cc1	Pf growth 48h 10.4µM
CCOC(=O)c1[nH]c(COC(=O)c2ccccc2NC(=O)c2ccco2)c(C(=O)OCC)c1C	Pf growth 48h 12µM, Pf growth 96h inconclusive
CC(C)CC(=O)NC(=S)NCCc1ccccc1	CHX counter 26, Pf growth 48h inconclusive, Shiga toxin inh 57, Pf growth 96h inconclusive
COc1ccccc1C1CCCN1Cc1nc(-c2cc3c(cc2Cl)OCO3)oc1C (stereo not drawn)	Pf growth 48h 9.28µM
Cc1ccc(NC(=O)CN2CCN(C)CC2)cc1Br	none
CC(C)CC(NC(N)=O)C(=O)NCCc1ccc(Cl)cc1 (stereo not drawn)	none
O=C(CCNC(=O)OCc1ccccc1)NC1CCCCC1	Pf growth 96h 3.7µM
CCCCC1(C)NC(=O)c2c(C)sc(C(=O)OCC)c2N1 (stereo not drawn)	Pf growth 48h inconclusive, Pf growth 96h 8.3µM
O=C(CNCC1CCCO1)Nc1ccc(N2CCCCCC2)cc1 (stereo not drawn)	CHX counter 22.6, Shiga toxin inh 42.9, Pf growth 96h 0.262µM
Cc1ccc(-c2noc(CCC(=O)NC3CC3)n2)cc1	CHX counter 20
COC(=O)C1=C(C)NC(C)=C(C(=O)OC)C1C(=O)OC(C)C(=O)c1ccccc1 (stereo not drawn)	Pf growth 48h inconclusive, Pf growth 96h inconclusive
Cc1ccc(S(=O)(=O)N(C)C)cc1-n1c(SCC(=O)Nc2ccccc2)nc2ccccc2c1=O	Pf growth 48h inconclusive, Pf growth 96h inconclusive
CN(C)C(CNC(=O)C1CCN(S(=O)(=O)c2ccccc2C(F)(F)F)CC1)Cc1ccccc1 (stereo not drawn)	Pf growth 48h inconclusive, Pf growth 96h 9.28µM (no result: CHX counter, LmPK inhibitor, Shiga toxin inh)
N#Cc1ccccc1COc1cccc2c1CCCC2O (stereo not drawn)	none
Brc1cccc(CN2CCCCCC2)c1	none
CCN1CCN(CC(=O)N2N=C(c3cccs3)CC2c2ccc(C)cc2)C(=O)C1=O (stereo not drawn)	Pf growth 96h inconclusive
CC(C)(CO)NCc1cccc(OCc2ccc(Cl)cc2)c1	Shiga toxin inh active, Pf growth 96h inconclusive
COC(CNc1cc(=O)oc2ccccc12)OC	none (no result: Pf growth 48h)
CCOc1cc(/C=N/O)cc(Br)c1OCC	none
CSc1nnc(C)c(=O)n1COC(=O)c1ccc(S(=O)(=O)N(C)C)cc1	Pf growth 96h inconclusive
c1cnc2ccc(-c3ccc4ncccc4c3)cc2c1	CHX counter 26.7, Pf growth 96h inconclusive (no result: Shiga toxin inh)
Cc1nn(C)c(C)c1S(=O)(=O)N(CC(=O)N1CCc2ccccc21)c1ccc(C(C)C)cc1	Pf growth 96h inconclusive (no result: Pf growth 48h)
Cc1cc(C(=O)N/N=C/c2cc(N=Nc3ccccc3)ccc2O)n[nH]1	CHX counter 16.7, Pf growth 48h inconclusive, Pf growth 96h inconclusive
COC(=O)Nc1nnc(/C=C/c2ccccc2)s1	Shiga toxin inh 49.2
COc1ccccc1N1CCN(C(=O)c2ccc(N(C)S(=O)(=O)c3ccccc3)cc2)CC1	Pf growth 48h inconclusive
COCC(C)OC(=O)c1c(N)n(CC(C)C)c2nc3ccccc3nc12 (stereo not drawn)	Pf growth 48h 11.7µM (no result: Pf growth 96h)
Cc1nn(-c2ccccc2)c(C)c1C(=O)OCC(=O)N1CC(=O)Nc2ccccc21	none
COc1ccc(OC)c(C(=O)c2ccccn2)c1	none (no result: Shiga toxin inh)
CN(CC(=O)Nc1cccc(F)c1)C(=O)/C=C/c1cn(Cc2ccccc2)nc1-c1cccnc1	Pf growth 48h inconclusive, Pf growth 96h 10µM (no result: CHX counter, LmPK inhibitor, Shiga toxin inh)
COc1cc2nc(N3CCN(C(=O)[C@@H]4COc5ccccc5O4)CC3)nc(N)c2cc1OC	Pf growth 48h 15.1µM, Pf growth 96h 13.5µM (no result: CHX counter, LmPK inhibitor, Shiga toxin inh)
CC(C)(C)OC(=O)NCc1n[nH]c(=S)n1C1CC1	none
CN(CC(=O)Nc1ccc(Cl)c(C(F)(F)F)c1)C(=O)Cn1cc([N+](=O)[O-])ccc1=O	none (no result: CHX counter, LmPK inhibitor, Shiga toxin inh)
Cc1ccc(C(=O)NCc2ccc3c(c2)OCO3)o1	none (no result: Shiga toxin inh)
Oc1cccc(/C=N/Nc2ncnc3c2ncn3Cc2ccccc2)c1	CHX counter 18.1, Shiga toxin inh 53.0, Pf growth 96h inconclusive
O=C(/C=C/Nc1ccc(Nc2ccccc2)cc1)c1cccs1	CHX counter 63, Shiga toxin inh 103
COc1ccccc1CN1C[C@@H]2C[C@@H](c3ccc(C)c(C)c3)N3CCC[C@@]23C1=O	Pf growth 48h inconclusive, Pf growth 96h 10µM
CC1=CN2C(=N)/C(=C/c3ccc(Sc4ccc(C)cc4)o3)C(=O)N=C2S1	CHX counter 23.1, Pf growth 48h inconclusive, Shiga toxin inh active, Pf growth 96h inconclusive
Cc1cccc(-n2nnc(C(=O)NCc3ccco3)c2N)c1	CHX counter 21, Shiga toxin inh 38
CCN(CC)CCN(C)C1CCC(c2ccccc2)CC1 (stereo not drawn)	Pf growth 96h inconclusive
CSc1ccc(CNc2ccc(C)c(C)c2)cc1	CHX counter 25, Shiga toxin inh 79
O=C(N/N=C/c1ccccc1F)c1cccc(NC(=O)c2ccccc2Cl)c1	CHX counter 26, Shiga toxin inh 56
CCc1ccc(/C=C/C(=O)c2cc(Br)ccc(=O)c2O)cc1	Pf growth 48h inconclusive (no result: Pf growth 96h)
CC(C)COC(=O)NCCCOC(=O)Nc1ccccc1	CHX counter 37, Pf growth 96h inconclusive
CC(=O)NCCC(=O)Nc1nc(-c2ccc3ccccc3c2)cs1	CHX counter 29.3, Shiga toxin inh 52.5
COc1ccc(NC(=O)c2sccc2SCc2cccc(C(F)(F)F)c2)cc1	CHX counter 16.1, Pf growth 48h inconclusive, Shiga toxin inh 36.0, Pf growth 96h inconclusive
COc1ccc(CC(=O)Oc2ccc(F)c(F)c2)cc1S(=O)(=O)N1CCOCC1	none (no result: CHX counter, LmPK inhibitor, Shiga toxin inh)
COc1cc(C(=O)N/N=C/c2ccc(OC(=O)c3cccc(C)c3)c(OC)c2)ccc1O	Pf growth 96h inconclusive
C/C(=N/NC(=O)c1cccs1)c1ccc(NC(=O)COc2ccc(Cl)cc2Cl)cc1	CHX counter 32.9, Shiga toxin inh 94.4
Cc1ccc(OCC(=O)N/N=C2\CC(=O)CC(C)(C)C2)c(Br)c1	Pf growth 96h 9.28µM
C[C@@H]1C(=O)OC2C[C@@]34[C@H]5C[C@@H](C(C)(C)C)[C@@]36C(O)C(=O)O[C@H]6O[C@@]4(C(=O)O5)[C@]21O (stereo partly drawn)	none (no result: Pf growth 48h, LmPK inhibitor, Pf growth 96h)
CC(C)CNC(=O)c1cccc(NC(=O)Cc2ccc(Cl)cc2)c1	none
COc1ccc(-c2nnc3ccc(SCC(=O)Nc4nc5ccc(C)cc5s4)nn23)cc1OC	Pf growth 48h 13µM, Pf growth 96h inconclusive
CC(=O)Nc1c(I)cc(I)c(C(=O)O)c1I	none (no result: CHX counter, LmPK inhibitor, Shiga toxin inh)
CCC1=Nc2cc(C(=O)N3CCCCC3)ccc2Sc2ccc(C)cc21	Pf growth 48h inconclusive
Cc1ccc(-c2c[n+](Cc3ccc(Cl)c(Cl)c3)c3n2CCC3)cc1	Pf growth 48h 1.7µM, Pf growth 96h 0.19µM
